These results are taken from PubChem BioAssay (NCATS).

Inconclusive results are not listed. Active and inactive are the calls of the source. Unless noted, the call rests on the fitted dose curve; in most records, active means well fitted curve in the direction sought with a large enough effect; inconclusive means small, poorly fitted or top-dose-only effect, or another doubt; inactive means no such curve, though single readings can be large; an effect the other way counts as inactive or inconclusive.

Assay [1] can be described thus: Counterscreen for APE1 Inhibitors: Fluorescent Dye Displacement Validation Assay (AID 1707). Summed up: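 Thiazole Orange displacement from dsDNA: 250 nM ThO with 50 nM TAMRA-labelled abasic-site (tetrahydrofuran) duplex in 50 mM Tris-HCl pH7.5, 50mM NaCl, 2 mM MgCl2, 0.01% Tween-20. Loss of endpoint fluorescence (ex 480 nm, em 540 nm) flags DNA binders.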
Assay [2] addresses Endonuclease 4 (Escherichia coli (strain K12)) (UniProt P0A6C1). The assay is described as follows: Counterscreen for APE1 Inhibitors: qHTS Validation Assay for Inhibitors of Endonuclease IV (AID 1708). Summed up:
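Enzymatic AP-site incision assay using a double-stranded THF substrate labelled with TAMRA and BHQ-2; released fluorescence signals activity. Enzyme 2 nM, substrate 50 nM, 15 min compound preincubation.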

Assay [3] can be described thus: qHTS for differential inhibitors of proliferation of Plasmodium falciparum line 7G8 (AID 1815).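 Further: potency means the concentration at half of the fitted maximal effect; parasite growth measured after three days of incubation.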
The nature of assay [4]: qHTS for differential inhibitors of proliferation of Plasmodium falciparum line 3D7 (AID 1876). Further: potency means the concentration at half of the fitted maximal effect.
Assay [5] is described as follows: qHTS for differential inhibitors of proliferation of Plasmodium falciparum line D10 (AID 1877).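 Further: potency means the concentration at half of the fitted maximal effect; parasites grown with compound for 72 h before DNA staining.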
Assay [6] in a line: qHTS for differential inhibitors of proliferation of Plasmodium falciparum line Dd2 (AID 1882). Further: potency means the concentration at half of the fitted maximal effect; nearly all actives have a fitted effect of over 65% in size. The settings on record: Potency: Plasmodium falciparum Dd2 proliferation inhibition. Summed up: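 SYBR Green I DNA fluorescence read-out, ex 485/em 535 nm. Signals were normalized to 0.29 uM artemisinin and DMSO wells, then corrected using vehicle-only plates flanking each stack. Parasite growth ran 72 h in erythrocytes before lysis.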

The nature of assay [7]: qHTS for differential inhibitors of proliferation of Plasmodium falciparum line HB3 (AID 1886).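 Further: potency means the concentration at half of the fitted maximal effect; parasites grown with compound for 72 h before SYBR Green readout.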 The settings on record: Potency: Plasmodium falciparum HB3 proliferation inhibition.
The target of assay [8] is Ferritin light chain (Equus caballus) (UniProt P02791). The assay can be described thus: qHTS Validation Assay for Identification of Novel General Anesthetics (AID 2323). Further: series mostly up to about 77 µM. Summed up: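 Competitive displacement of profluorescent 1-aminoanthracene (1-AMA, 50% saturated solution in PBS) from 10 uM horse-spleen apoferritin. Compounds incubated 10 min at room temperature; fluorescence read at 380 nm excitation/535 nm emission, normalized to free 1-AMA and complex, fitted with four-parameter Hill equation.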
Sequence of Ferritin light chain (Equus caballus) (P02791 2-175 limits assumed): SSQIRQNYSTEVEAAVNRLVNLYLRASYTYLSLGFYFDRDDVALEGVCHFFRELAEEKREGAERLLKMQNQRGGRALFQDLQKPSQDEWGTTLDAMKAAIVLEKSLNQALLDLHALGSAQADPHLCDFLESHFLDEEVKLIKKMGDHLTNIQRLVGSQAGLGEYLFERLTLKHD

Assay [9] deals with ATP-dependent DNA helicase Q1 (Homo sapiens) (UniProt P46063). The assay can be described thus: qHTS Validation Assay for Inhibitors of RecQ-Like Dna Helicase 1 (RECQ1) (AID 2353). Summed up:
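50 nM RECQ1T1 preincubated 15 min with compound in Tris pH 8.0 buffer with MgCl2, DTT, Tween-20 and 2.5 ug/ml poly(dI-dC); started with 200 nM TAMRA/BHQ-2 forked duplex and 2 mM ATP. Unwinding read as fluorescence (525/598 nm), two reads 2 h apart.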

The nature of assay [10]: High Content Imaging Cell-Based qHTS for Inhibitors of the mTORC1 Signaling Pathway in MEF Cells (AID 2667).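 Further: Tsc2-/- p53-/- MEFs stably re-expressing wild-type Tsc2 exposed 24 h; series mostly up to about 38 µM.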 Summed up: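 Immunofluorescence for rpS6 phosphorylation in MEFs of Tsc2-/-, p53-/- background rescued with WT Tsc2. Compound exposure lasted 24 hrs. Inhibition was scored against rapamycin-treated control wells.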
Assay [11] can be described thus: Validation screen for small molecules that induce DNA re-replication in MCF 10A normal breast cells (AID 463097). Further: nearly all actives have a fitted effect of over 60% in size. Summed up: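 Readout: Hoechst nuclear fluorescence intensity, 405 ex / 500-530 em, by scanning plate imager; re-replication scored as increase in nuclei with elevated DNA content. Cells exposed to compound 48 hr, 37 C, 5% CO2 beforehand.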
For assay [12], the target named is Ubiquitin carboxyl-terminal hydrolase 2 (Homo sapiens) (UniProt O75604). The assay can be described thus: qHTS Validation Assay for Inhibitors of Ubiquitin-specific Protease USP2a Using CHOP2 as the Reporter (AID 463106). Summed up:
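10nM USP2 core + cpd, 30min RT; add 25nM Ub-CHOP2/25nM substrate; 60min RT; FI 485/531nm. Buffer Tris pH 8.0, CaCl2, BME, CHAPS. Norm. to NEM = 100% inhibition; time-zero read flags fluorescent artifacts.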

Assay [13] concerns the target DNA polymerase III PolC-type (Bacillus subtilis (strain 168)) (UniProt P13267). The assay is described as follows: qHTS Validation Assay for the Inhibitors of DNA Replication in Gram-Positive Bacteria (AID 485295).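 Further: PicoGreen fluorescence of double-stranded DNA made on primed circular M13 template; series mostly up to about 57 µM.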 Summed up: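 Reconstituted B. subtilis holoenzyme (Pol III, beta clamp, SSB, primase) was preincubated with compound at room temperature, then given single-stranded circular M13Gori plus dNTPs and NTPs. EDTA-containing PicoGreen stopped the reaction, and dsDNA product was read by fluorescence.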

In assay [14] the target is Tumor susceptibility gene 101 protein (Homo sapiens) (UniProt Q99816). The assay is described as follows: qHTS Validation Assay for Iinhibitors of HIV-1 Budding by Blocking the Interaction of PTAP/TSG101 (AID 485342; calls by dose curve). Summed up:
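Tsg101 binding domain (10 uM final) in pH 7.5 HEPES/NaCl/Tween 20/EDTA/TCEP buffer was mixed with pin-transferred compounds, then FITC-labeled PTAP peptide (50 nM final) was added; after 20 min at r.t., fluorescence polarization was read.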

The target of assay [15] is Beta-2 adrenergic receptor (Homo sapiens) (UniProt P07550). The assay is described as follows: qHTS validation assay of beta-arrestin-biased ligands of beta2-adrenergic receptor (AID 485366). Summed up:
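Tango cells (recombinant beta2-AR with recombinant beta-arrestin; recruitment releases tTA driving luciferase) were treated with compounds titrated up to 46 microM for 18 hr at 37 degrees C. Luminescence gave %Activity, and concentration-response curves were curve-classified.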

A short description of assay [16]: Quantitative high throughput screen for delayed death inhibitors of the malarial parasite plastid, 96 hour incubation (AID 488745). Further: potency means the concentration at half of the fitted maximal effect; nearly all actives have a fitted effect of over 70% in size. Summed up: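 P. falciparum carrying an integrated firefly luciferase reporter, grown in erythrocytes (2% hematocrit, 0.1% parasitemia final) in RPMI 1640/0.5% Albumax, was exposed to compound for 96 h (two generations) at 37 C, 5% CO2. Luminescence decrease indicated growth inhibition.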

In assay [17] the target is Thioredoxin reductase 1, cytoplasmic (Rattus norvegicus) (UniProt O89049). The assay can be described thus: qHTS Assay for Substrates of Mammalian Selenoprotein Thioredoxin Reductase 1 (TrxR1) (AID 488772).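 Further: NADPH fluorescence in the first read after selenite addition and not the 8 min delta; series mostly up to about 57 µM; a drop in NADPH fluorescence below the no-compound background marks a TrxR1 substrate.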 Summed up: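 Quantitative HTS in Tris-HCl buffer at pH 7.5 with EDTA and Tween-20, using rat TrxR1, 400 uM NADPH and 400 uM selenite (final). A fall in initial NADPH fluorescence relative to background marked substrate behaviour.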
Sequence of Thioredoxin reductase 1, cytoplasmic (Rattus norvegicus) (O89049 whole entry, looked up): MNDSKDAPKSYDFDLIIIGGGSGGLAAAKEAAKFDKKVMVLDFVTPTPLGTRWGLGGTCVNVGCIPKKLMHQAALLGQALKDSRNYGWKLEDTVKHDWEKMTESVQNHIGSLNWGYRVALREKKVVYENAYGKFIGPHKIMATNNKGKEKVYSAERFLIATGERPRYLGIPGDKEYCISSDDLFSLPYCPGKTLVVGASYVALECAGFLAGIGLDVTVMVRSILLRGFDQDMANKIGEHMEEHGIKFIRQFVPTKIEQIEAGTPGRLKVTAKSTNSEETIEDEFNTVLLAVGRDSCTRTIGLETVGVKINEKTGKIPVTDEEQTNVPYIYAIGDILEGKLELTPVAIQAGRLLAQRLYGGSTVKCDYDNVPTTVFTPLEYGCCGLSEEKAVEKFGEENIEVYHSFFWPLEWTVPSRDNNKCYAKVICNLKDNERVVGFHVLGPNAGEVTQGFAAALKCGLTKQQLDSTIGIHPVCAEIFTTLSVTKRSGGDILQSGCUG

Assay [18] has the same target. The assay can be described thus: qHTS Assay for Inhibitors of Mammalian Selenoprotein Thioredoxin Reductase 1 (TrxR1) (AID 488773). Further: potency means the concentration at half of the fitted maximal effect; nearly all actives have a fitted effect of over 40% in size. The note with it: Potency: inhibition. Summed up: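 Steps: enzyme (90 nM) plus NADPH (400 uM final), 5 min at ~22 deg C; compound added, 15 min; selenite (400 uM final) added; fluorescence followed for 8 min. Concentration-response curves derived from the normalized delta values.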

The target in assay [19] is M-phase phosphoprotein 8 (Homo sapiens) (UniProt Q99549). The assay can be described thus: qHTS Validation Assay for Inhibitors for MPP8 Chromodomain Interactions with Methylated Histone Tails (AID 488949). Further: top concentration of the series differs between compounds; nearly all actives have a fitted effect of over 55% in size. Summed up: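 MPP8 (50 nM) was preincubated with biotinylated H3(1-18)K9me3 peptide (50 nM) in PBS pH 7.4, 0.01% Tween-20 for 30 min at room temperature, then with compounds for 30 min; binding was detected by AlphaScreen.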

The target in assay [20] is Thyrotropin receptor (Homo sapiens) (UniProt P16473). The assay can be described thus: qHTS Assay for Antagonists of the Thyroid Stimulating Hormone Receptor (AID 488980). Further: series mostly up to about 58 µM. Summed up:
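HEK293 cells transfected with human TSHR, suspended in HEPES-buffered HBSS with 70 uM RO 20-1724, were treated with compounds plus TSH at EC80 (4 nM final). cAMP was measured by competitive HTRF (cryptate anti-cAMP antibody, cAMP-d2 acceptor).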

Sequence of ATP-dependent DNA helicase Q1 (Homo sapiens) (P46063 whole entry, looked up): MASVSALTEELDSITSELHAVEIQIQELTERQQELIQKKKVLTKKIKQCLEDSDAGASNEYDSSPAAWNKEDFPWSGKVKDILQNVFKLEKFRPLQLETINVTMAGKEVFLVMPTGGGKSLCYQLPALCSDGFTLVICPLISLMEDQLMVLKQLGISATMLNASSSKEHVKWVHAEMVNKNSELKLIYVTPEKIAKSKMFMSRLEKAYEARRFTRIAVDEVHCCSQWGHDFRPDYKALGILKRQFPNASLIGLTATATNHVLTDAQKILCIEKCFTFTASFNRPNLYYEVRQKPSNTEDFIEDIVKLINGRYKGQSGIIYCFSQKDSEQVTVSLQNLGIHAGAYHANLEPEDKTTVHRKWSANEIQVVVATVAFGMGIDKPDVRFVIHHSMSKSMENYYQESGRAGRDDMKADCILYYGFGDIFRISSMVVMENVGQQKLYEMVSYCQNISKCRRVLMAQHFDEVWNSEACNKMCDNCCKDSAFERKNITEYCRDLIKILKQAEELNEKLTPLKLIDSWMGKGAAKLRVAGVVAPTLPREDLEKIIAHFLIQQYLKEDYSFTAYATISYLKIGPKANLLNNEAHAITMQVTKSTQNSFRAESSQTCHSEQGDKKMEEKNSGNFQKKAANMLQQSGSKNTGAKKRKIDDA
Sequence of Beta-2 adrenergic receptor (Homo sapiens) (P07550 whole entry, looked up): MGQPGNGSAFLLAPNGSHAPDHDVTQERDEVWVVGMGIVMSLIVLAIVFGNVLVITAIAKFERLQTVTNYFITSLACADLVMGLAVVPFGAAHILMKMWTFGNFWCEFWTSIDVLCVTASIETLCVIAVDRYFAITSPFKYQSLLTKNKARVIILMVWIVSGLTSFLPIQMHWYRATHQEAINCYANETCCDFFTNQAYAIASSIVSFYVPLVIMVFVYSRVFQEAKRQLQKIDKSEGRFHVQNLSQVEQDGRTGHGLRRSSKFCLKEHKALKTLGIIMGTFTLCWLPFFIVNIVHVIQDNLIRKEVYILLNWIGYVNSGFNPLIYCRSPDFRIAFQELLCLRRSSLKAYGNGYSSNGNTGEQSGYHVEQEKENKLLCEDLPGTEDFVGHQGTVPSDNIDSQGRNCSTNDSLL
Sequence of Thyrotropin receptor (Homo sapiens) (P16473 whole entry, looked up): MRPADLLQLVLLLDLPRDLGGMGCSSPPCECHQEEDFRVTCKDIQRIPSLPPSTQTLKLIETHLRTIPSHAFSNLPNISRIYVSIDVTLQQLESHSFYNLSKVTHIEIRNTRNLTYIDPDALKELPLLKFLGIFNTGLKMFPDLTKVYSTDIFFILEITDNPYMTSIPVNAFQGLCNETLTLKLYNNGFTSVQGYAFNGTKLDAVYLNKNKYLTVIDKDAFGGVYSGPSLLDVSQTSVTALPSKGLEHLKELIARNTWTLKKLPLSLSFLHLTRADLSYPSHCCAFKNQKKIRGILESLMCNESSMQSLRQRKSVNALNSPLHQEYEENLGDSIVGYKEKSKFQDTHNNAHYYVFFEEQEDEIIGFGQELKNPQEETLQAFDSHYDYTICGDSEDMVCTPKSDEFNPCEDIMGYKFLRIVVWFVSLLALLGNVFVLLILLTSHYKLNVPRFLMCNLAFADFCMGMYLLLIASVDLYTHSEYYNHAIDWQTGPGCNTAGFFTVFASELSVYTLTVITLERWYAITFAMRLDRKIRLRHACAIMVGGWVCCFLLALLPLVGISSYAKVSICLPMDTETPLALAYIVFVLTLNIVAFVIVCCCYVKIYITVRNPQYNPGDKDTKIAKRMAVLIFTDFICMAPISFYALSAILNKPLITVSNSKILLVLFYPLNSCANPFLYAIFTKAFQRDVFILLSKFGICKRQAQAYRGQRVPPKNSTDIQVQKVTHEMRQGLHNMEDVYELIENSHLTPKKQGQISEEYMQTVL
Sequence of Ubiquitin carboxyl-terminal hydrolase 2 (Homo sapiens) (O75604 whole entry, looked up): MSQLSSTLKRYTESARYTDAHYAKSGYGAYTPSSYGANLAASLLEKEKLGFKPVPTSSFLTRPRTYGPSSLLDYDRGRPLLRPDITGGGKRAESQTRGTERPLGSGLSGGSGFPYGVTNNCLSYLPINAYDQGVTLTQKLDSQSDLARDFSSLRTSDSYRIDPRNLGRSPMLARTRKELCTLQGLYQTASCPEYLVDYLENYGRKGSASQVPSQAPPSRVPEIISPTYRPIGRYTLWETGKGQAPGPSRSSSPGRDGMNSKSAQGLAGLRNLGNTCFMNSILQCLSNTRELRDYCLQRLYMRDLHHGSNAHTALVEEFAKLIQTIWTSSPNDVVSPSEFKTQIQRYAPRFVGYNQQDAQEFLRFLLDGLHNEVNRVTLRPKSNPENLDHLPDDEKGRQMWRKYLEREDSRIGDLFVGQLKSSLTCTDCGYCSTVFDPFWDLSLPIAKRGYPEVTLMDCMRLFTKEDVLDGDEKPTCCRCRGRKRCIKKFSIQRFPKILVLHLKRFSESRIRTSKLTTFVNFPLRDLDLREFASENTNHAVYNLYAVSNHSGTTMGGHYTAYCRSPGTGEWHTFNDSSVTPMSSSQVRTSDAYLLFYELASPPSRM
Sequence of Tumor susceptibility gene 101 protein (Homo sapiens) (Q99816 whole entry, looked up, the tested form may be a part): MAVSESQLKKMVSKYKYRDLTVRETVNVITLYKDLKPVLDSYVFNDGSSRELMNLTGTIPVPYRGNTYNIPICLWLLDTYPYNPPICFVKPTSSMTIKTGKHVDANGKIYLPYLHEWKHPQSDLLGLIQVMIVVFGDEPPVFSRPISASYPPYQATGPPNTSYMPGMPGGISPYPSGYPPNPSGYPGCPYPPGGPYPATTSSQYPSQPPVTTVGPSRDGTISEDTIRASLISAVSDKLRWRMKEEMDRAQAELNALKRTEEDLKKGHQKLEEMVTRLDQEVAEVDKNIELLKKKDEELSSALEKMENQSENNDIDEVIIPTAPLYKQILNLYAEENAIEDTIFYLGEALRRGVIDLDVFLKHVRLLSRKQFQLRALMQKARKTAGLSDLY
Sequence of DNA polymerase III PolC-type (Bacillus subtilis (strain 168)) (P13267 whole entry, looked up): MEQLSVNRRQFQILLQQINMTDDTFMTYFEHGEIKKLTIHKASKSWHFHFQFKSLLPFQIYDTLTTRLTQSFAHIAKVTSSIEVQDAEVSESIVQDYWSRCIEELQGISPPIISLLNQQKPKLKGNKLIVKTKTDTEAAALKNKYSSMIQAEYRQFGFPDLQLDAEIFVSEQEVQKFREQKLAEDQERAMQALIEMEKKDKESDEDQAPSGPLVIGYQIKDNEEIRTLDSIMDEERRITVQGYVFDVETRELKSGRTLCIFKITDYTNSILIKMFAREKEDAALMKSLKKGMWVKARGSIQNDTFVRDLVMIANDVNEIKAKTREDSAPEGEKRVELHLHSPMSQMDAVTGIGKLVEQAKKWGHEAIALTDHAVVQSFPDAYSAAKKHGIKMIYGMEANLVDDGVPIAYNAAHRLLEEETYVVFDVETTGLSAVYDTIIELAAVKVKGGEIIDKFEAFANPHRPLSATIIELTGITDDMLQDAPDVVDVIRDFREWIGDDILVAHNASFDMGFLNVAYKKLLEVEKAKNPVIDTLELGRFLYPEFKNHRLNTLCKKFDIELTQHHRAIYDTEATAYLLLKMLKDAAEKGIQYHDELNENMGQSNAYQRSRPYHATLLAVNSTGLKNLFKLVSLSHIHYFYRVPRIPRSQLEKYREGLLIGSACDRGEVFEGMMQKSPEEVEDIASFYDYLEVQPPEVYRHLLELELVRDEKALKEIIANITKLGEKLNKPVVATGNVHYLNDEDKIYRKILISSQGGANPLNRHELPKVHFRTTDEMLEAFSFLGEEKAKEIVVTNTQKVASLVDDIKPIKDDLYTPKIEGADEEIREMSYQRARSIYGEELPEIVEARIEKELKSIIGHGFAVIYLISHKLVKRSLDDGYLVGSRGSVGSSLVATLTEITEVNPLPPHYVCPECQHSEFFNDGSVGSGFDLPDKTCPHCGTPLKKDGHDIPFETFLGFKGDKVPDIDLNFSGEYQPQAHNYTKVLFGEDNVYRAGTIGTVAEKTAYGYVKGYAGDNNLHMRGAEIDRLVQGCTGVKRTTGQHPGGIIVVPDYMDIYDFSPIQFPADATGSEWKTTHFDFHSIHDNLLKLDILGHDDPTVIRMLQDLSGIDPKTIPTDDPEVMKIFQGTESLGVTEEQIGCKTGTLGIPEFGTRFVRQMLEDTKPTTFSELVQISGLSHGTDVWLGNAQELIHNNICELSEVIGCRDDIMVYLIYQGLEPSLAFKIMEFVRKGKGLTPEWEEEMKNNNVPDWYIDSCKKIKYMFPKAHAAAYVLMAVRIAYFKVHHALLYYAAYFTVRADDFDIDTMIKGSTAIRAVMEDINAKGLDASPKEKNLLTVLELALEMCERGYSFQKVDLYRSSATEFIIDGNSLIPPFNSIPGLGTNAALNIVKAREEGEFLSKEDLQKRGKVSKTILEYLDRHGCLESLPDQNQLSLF

`S=C(Nc1ccccc1)Nc1nccs1`: the Potency result in assay [1], in assay [2], in assay [9], in assay [10], in assay [11] and in assay [12] was “inactive” throughout. The Potency entry in [13] and in assay [19] was “inactive” each time. The Potency is 3.55 µM (active) in assay [3]; 7.94 µM (active) in assay [4]; 12.6 µM (active) in assay [5]; 11.2 µM (active) in assay [6]; 8.91 µM (active) in assay [7]; 9.28 µM (active) in [16]. For the same compound, the Potency in assay [18] is 5.97 µM (active). Moreover, the compound was classed as inactive in [8], in assay [14], in [15], in assay [17] and in assay [20].
